Vaccinia mCherry: vaccinia inhibition (mCherry reporter). hit rate 0.63% among 310,000. Vaccinia virus mCherry reporter infection, fluorescence. AID 720579. Potency, µM (series often up to 36.5 µM), for inactives: top-dose activity change, negative = inhibition, hits mostly inhibitors; calls by dose curve; tested in A549 cells; note: potency is the fitted concentration of half-maximal effect; % is set by controls: 0 for no effect and ±100 for the full control effect; nearly all actives have a fitted effect of over 35% in size
MARV entry inh: blocks Marburg virus binding to or entry into cells | hit rate 1.8% among 300,000 | Marburg virus pseudotyped entry inhibition, cell reporter | Potency, µM (top dose mostly 37.8 µM), inactives show at the highest dose activity change, negative = inhibition, usual class: inhibitors; calls by dose curve; tested in HEK293 cells; note: potency is the fitted concentration of half-maximal effect; % is set by controls: 0 for no effect and ±100 for the full control effect
Cycloheximide cs: counter-screen for Shiga toxin inhibitors: cycloheximide protein synthesis inhibition | hit rate 12% among 300,000 | max response, % | cell reporter, cycloheximide protein synthesis inhibition counterscreen; in the data active = max response mostly above about 13%, no sharp cut-off; inactive = mostly below about 14%; note: read at 38.3 µM for the half of the compounds with a filed dose; 0% is about no effect
Vaccinia Venus: inhibitors of vaccinia virus (Venus reporter); Vaccinia virus Venus reporter expression, fluorescence; Potency, µM (titrated, usually from 36.5 µM), for the others: at the top dose activity change, negative = inhibition, hits mostly inhibitors; hit rate 0.46% among 330,000; calls by dose curve; tested in A549 cells; note: potency is the fitted concentration of half-maximal effect; % is set by controls: 0 for no effect and ±100 for the full control effect; nearly all actives have a fitted effect of over 30% in size
LASV entry inh: blocks Lassa virus binding to or entry into cells | Potency, µM (doses to about 37.9 µM), for inactives: top-dose activity change, negative = inhibition, actives largely listed as inhibitors | hit rate 1.2% among 300,000 | Lassa virus pseudotype entry inhibition, cell reporter | AID 540256; calls by dose curve; tested in HEK293 cells; note: potency is the fitted concentration of half-maximal effect; % is set by controls: 0 for no effect and ±100 for the full control effect; nearly all actives have a fitted effect of over 50% in size
Shiga toxin inh: Shiga toxin inhibition; inhibition, % at 38.7 µM; hit rate 9.2% among 290,000; Vero cells, Shiga toxin protein synthesis inhibition reporter; in the data active = inhibition mostly above about 28%, no sharp cut-off; inactive = mostly below about 43%; note: 0% is about no effect
Starred values were filed as active, the others as inactive; i = inactive; ? = inconclusive; . = not tested or not shown; [ ] = dose if it differs, or a comment. This excerpt belongs to a sample that is enriched for hits.

SMILES | Vaccinia mCherry | MARV entry inh | Cycloheximide cs | Vaccinia Venus | LASV entry inh | Shiga toxin inh
CCC(C)(C)C(=O)Nc1nnc(CCc2ccccc2)s1 | . | . | 39* | . | . | 80*
Cc1cc(C)c2nc(N3CCC(C(=O)NCc4ccccn4)CC3)sc2c1 | . | . | 47* | . | . | 68
COc1ccc(-n2nc(C(=O)NCC(=O)Nc3ccccn3)c3ccccc3c2=O)cc1Cl | -11% | 4.1µM* | 0 | -3% | -26% | -4
CCOC(=O)C1CCN(C(=O)c2cc3ccc(OC)cc3[nH]2)CC1 | -21% | 18% | 27* | -8% | ? | 48
O=C(Nc1ccccc1)Nc1nccs1 | . | 0% | 38* | . | 9% | 45*
COc1cc(NC(=S)NC(=O)c2cccs2)ccc1NC(=O)C(C)C | . | . | 23* | . | . | 56*
CC(=O)c1cn(Cc2ccccc2C#N)c2ccccc12 | i | ? | 6 | -6% | 3.5µM* | 24
CCOc1ccc(C2=NC(c3cccs3)=Nc3ccc(C(C)C)cc3N2)cc1 | -15% | ? | . | -23% | 24%[46.1 µM] | .
CC1=CN2C(=N)/C(=C\c3cn(CCCOc4ccccc4)c4ccccc34)C(=O)N=C2S1 | -20% | ? | 12* | -7% | ? | 10
COc1cc(C(=O)NNC(=O)c2ccoc2C)cc(OC)c1OC | . | . | -2 | . | . | -11
Cc1ccc(NC(=O)N2CCc3cc(S(=O)(=O)N4CCC(C)CC4)ccc32)cc1F | -16% | 5%[46.1 µM] | . | ? | . | .
C=COC(=O)CSc1nc(-c2cccs2)ccc1C#N | . | ? | 31* | . | 3% | 38
Cc1ccnc2nc(C(=O)Nc3ccc(S(=O)(=O)N4CCCC4)cc3)nn12 | . | . | 1 | . | . | -7
COc1cc(C(=O)O/N=C2\C=CC(=O)C(C)=C2)cc(OC)c1OC | . | ? | 71* | . | ? | 101*
Cc1ccc2nc(-c3ccc(SCC(=O)N4CCc5ccccc54)nc3)[nH]c2c1 | ? | 7% | 56* | -17% | ? | 121*
O=S(=O)(NCCC1=CCCCC1)c1c(Cl)cccc1Cl | -15% | 8% | . | -12% | 6% | .
COc1ccc(NC(=O)n2ncc3c(C)cccc32)cc1 | . | . | 59* | . | . | 128*
COC(=O)c1cc(NC(=O)CN2C(=O)C(=O)N(C3CCCC3)C2=O)cc(C(=O)OC)c1 | -14% | ? | . | -7% | -5% | .
CC(C)=CCN1CCN(Cc2cn(C(C)C)c3ccccc23)CC1CCO (stereo unspecified) | . | . | -3 | . | . | 4
CCOc1ccccc1NC(=O)Cn1cc(C(=O)c2cccc(OC)c2)c(=O)c2ccc(C)nc21 | 6% | . | . | 11% | -23%[46.1 µM] | .
O=C(NCc1ccccc1)c1ccc2c(c1)N(Cc1ccc(F)cc1)CCS2 | -3% | ? | . | -8% | ? | .
Cc1cccc(/C(N)=N/OC(=O)Cc2cccc3ccccc23)c1 | i | ? | 20* | -8% | ? | 28
CCOc1cc(C(=O)O/N=C(\N)c2ccccn2)cc(OCC)c1OCC | . | . | 53* | . | . | 54*
O=C(O)CCCC(=O)Nc1cccc([N+](=O)[O-])c1 | -13% | 2%[46.1 µM] | -8 | 4% | ? | -9
CC(C)OC(=O)[C@@H](CC(=O)O)NCc1ccccc1 | . | 0% | . | . | . | .
SMILES | Vaccinia mCherry | MARV entry inh | Cycloheximide cs | Vaccinia Venus | LASV entry inh | Shiga toxin inh
O=C(NCCCc1ccccc1)Nc1cccc(Cl)c1 | -15% | 17% | 35* | -10% | 12% | 24*
COc1ccc(/C=C2\CCc3ccccc3C2=O)cc1CN1CCOCC1 | -17% | ? | 30* | -22% | ? | 94*
CCc1ccc(NC(=O)C(=S)NC2CCCCC2)cc1 | -2% | ? | 23* | -6% | ? | 57*
CC(C)OC(=O)CCC(=O)Nc1nc2ccccc2s1 | i | 17% | 13 | -14% | 29% | 31
C(=NN1CCCCCC1)c1ccc2ccccc2n1 | -28% | 2.5µM* | . | -7% | ? | .
O=C(CCCN1CCC(O)(c2ccc(Br)cc2)CC1)c1ccc(F)cc1 | i | . | . | -11% | . | .
O=C(O)c1nn(CCOc2ccc(Br)cc2)c(=O)c2ccccc12 | i | 3%[46.1 µM] | -1 | 3% | 14%[46.1 µM] | -2
CC(=O)c1cccc(NC(=S)NC(=O)CC(C)C)c1 | . | 23% | 15 | . | -27% | -3
CCc1ccc(NC(=S)/N=C(\N)Nc2nc(C)c3cc(CC)ccc3n2)cc1 | ? | ? | 9 | ? | ? | -3
CCC12CN3CC(C)(CN(C1)C3c1c(C)[nH]c3ccccc13)C2=O (stereo unspecified) | 4% | -1%[46.1 µM] | . | -5% | ? | .
C(=N\Nc1ccc2ccccc2n1)/c1ccc2c(c1)OCCO2 | . | . | -2 | . | . | -4
CC(C)(C)c1ccc(-c2nc(C#N)c(NCc3cccnc3)o2)cc1 | . | 21% | 32* | . | 13% | 23
COCCNC(=O)c1cc2c(s1)-c1ccc(Cl)cc1SC2 | -21% | ? | 44* | ? | ? | 91*
CCOC(=O)c1ccc(NC(=O)CCc2c(C)n(CC)c3cc(-c4ccccc4OC)nn3c2=O)cc1 | -3% | 5%[46.1 µM] | . | 0% | 11%[46.1 µM] | .
CCOC(=O)N/N=C1/C[C@@H](O)[C@@H](O)[C@@H]2[C@H]3C(=O)N(c4ccc(F)cc4F)C(=O)[C@@H]3CC[C@@H]12 | . | -21%[14.2 µM] | . | . | . | .
Cc1ccc(CNC(=O)C2CCCN(S(=O)(=O)c3cccc4nsnc34)C2)cc1 (stereo unspecified) | -21% | 16%[46.1 µM] | . | -15% | 2%[46.1 µM] | .
CCN(Cc1cnn(C)c1)C(=O)c1cc(COc2ccc3c(c2)CCCC3)on1 | . | . | 1 | . | . | -15
CC(=O)c1cccc(NC(=S)NC(=O)c2ccc(Br)cc2)c1 | -23% | 14% | 32* | -28% | -8% | 32
Cc1cccc(N/N=C/c2ccc(O)c(O)c2O)c1 | . | . | 0 | . | . | 12
Cc1cc(OCc2cc(C(=O)NC(C)c3c(C)nn(C)c3C)no2)cc(C)c1Cl (stereo unspecified) | . | . | 41* | . | . | 111*
Cc1ccc2nc(NC(=O)CSCc3ccccc3)sc2c1 | -15% | 5%[46.1 µM] | 8 | -13% | 23% | -2
CCc1cc2c(=O)n(Cc3ccco3)c(SCC(=O)NCC3CCCO3)nc2s1 (stereo unspecified) | -16% | ? | -3 | -18% | ? | -2
Cc1ccc2nc(SCC(=O)N3CCCC3)[nH]c2c1 | i | -3% | 22* | -2% | ? | 92
CCn1cc2nc(SCc3cccc(C(F)(F)F)c3)n(Cc3ccc(Cl)cc3)c(=O)c2n1 | ? | . | . | -25% | -2%[46.1 µM] | .
COc1cc(/C=C/c2cccc[n+]2C)ccc1OCC(=O)Nc1cccc(Cl)c1 | -12% | -19%[46.1 µM] | 3 | -2% | ? | -9
SMILES | Vaccinia mCherry | MARV entry inh | Cycloheximide cs | Vaccinia Venus | LASV entry inh | Shiga toxin inh
COc1ccc(/C(C)=N/OCC(=O)Nc2nc3ccccc3s2)cc1 | -14% | 1% | 12* | -11% | 2% | -2
CCOc1ccc(-n2c(-c3ccccc3)c[n+]3c2CCC3)cc1 | -9% | ? | 2 | 2% | ? | -5
COc1ccccc1CCc1nnc(CCC(=O)N(C)Cc2cccc3cnccc23)o1 | -8% | -11%[46.1 µM] | 45* | -15% | 9%[46.1 µM] | 86*
Cc1ccc(N2CC(NC(=O)Cc3cccs3)CC2=O)cc1C (stereo unspecified) | -2%[7.34 µM] | . | . | -4%[7.34 µM] | -4%[46.1 µM] | .
Cc1cc(C(=O)CN2C(=O)CCC2=O)c(C)n1Cc1ccccc1 | . | -5% | 30* | . | -20% | 20
O=C1C=C(c2ccccc2)C[C@H](c2cccs2)[C@H]1n1nnc([N+](=O)[O-])n1 | 14µM* | 2µM* | -2 | ? | ? | 10
